Hits are enriched below; roughly 3.9% of the tested compounds scored in any of these assays.
Anthrax LF prot = Bacillus anthracis LF protease inhibitors, primary screen, biochemical, multiplex microsphere, MLPCN library. multiplex microsphere protease cleavage assay. AID 588501, 2011. Lethal factor (Bacillus anthracis), P15917. hit rate 0.12% among 360,000. inhibition, % at 10 µM; further: plate controls were buffer without enzyme for full effect and enzyme alone for no effect
Target sequence (P15917 whole entry, looked up): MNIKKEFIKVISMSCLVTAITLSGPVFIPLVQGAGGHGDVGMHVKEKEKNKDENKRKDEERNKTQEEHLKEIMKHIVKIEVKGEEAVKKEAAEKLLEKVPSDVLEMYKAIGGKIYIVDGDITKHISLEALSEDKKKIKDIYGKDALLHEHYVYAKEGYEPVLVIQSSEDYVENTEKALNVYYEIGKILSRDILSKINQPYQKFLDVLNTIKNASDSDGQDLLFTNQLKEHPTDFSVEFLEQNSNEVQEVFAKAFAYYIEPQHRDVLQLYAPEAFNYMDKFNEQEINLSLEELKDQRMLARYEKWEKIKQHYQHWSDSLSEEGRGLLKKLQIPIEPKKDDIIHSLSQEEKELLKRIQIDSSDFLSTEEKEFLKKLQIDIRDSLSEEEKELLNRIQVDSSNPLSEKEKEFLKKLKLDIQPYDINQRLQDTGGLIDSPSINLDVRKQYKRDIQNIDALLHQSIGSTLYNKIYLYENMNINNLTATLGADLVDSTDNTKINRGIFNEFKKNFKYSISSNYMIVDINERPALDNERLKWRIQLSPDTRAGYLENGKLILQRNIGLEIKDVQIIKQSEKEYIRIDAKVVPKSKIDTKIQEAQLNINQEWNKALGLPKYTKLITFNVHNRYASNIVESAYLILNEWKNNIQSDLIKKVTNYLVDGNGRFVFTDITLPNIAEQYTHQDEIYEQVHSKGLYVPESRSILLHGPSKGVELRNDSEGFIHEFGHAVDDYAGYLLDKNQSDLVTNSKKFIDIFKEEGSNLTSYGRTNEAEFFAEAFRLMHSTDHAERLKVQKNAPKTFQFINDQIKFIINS
Bead autofluor = counter-screen for toxin protease inhibitors: compound fluorescence | fluorescence intensity (concentration not given with the values) | AID 624483 | compound autofluorescence counterscreen, microsphere flow cytometry; hits give high values | hit rate 3.1% among 360,000; in the data active means fluorescence intensity above about 16000; inconclusive means no clear call, values can overlap the other calls
3CLpro inhibitor = SARS-CoV 3CLpro protease inhibitors, primary screen, biochemical, quenched FRET; inhibition, % at 6 µM; hit rate 0.14% among 290,000; AID 1706, 2009; recombinant SARS-CoV 3CLpro, quenched FRET peptide cleavage; Replicase polyprotein 1ab (Severe acute respiratory syndrome coronavirus), P0C6X7; in the data active means inhibition above about 12%
BoNT A protease = BoNT/A light chain protease inhibitors, primary screen, biochemical, flow cytometry, MLPCN library; multiplex microsphere protease substrate cleavage; inhibition, % at 10 µM; hit rate 0.17% among 360,000; AID 588499, 2011; Botulinum neurotoxin type A light chain protease (Clostridium botulinum A str. ATCC 3502); further: plate controls were buffer without enzyme for full effect and enzyme alone for no effect
BoNT F protease = BoNT/F light chain protease inhibitors, primary screen, biochemical, flow cytometry, MLPCN library | AID 588497, 2011 | Botulinum neurotoxin type F light chain protease (Clostridium botulinum) | Multiplex microsphere protease cleavage assay | inhibition, % at 10 µM | hit rate 0.22% among 360,000; in the data active means inhibition above about 35%, passing the limit was not always enough; inconclusive means no clear call, values can overlap the other calls; further: plate controls were buffer without enzyme for full effect and enzyme alone for no effect
DUSP3 inh = VHR1 phosphatase inhibitors, primary screen, biochemical, absorbance, uHTS; Dual specificity protein phosphatase 3 (Homo sapiens), P51452; recombinant VHR phosphatase, pNPP absorbance; inhibition, % at 13.3 µM; hit rate 0.52% among 290,000; in the data active means inhibition above about 50%
Active calls of the source: *. Unless noted, no stated cut-off is given here; in the data, active means inhibition above about 30%; inconclusive means no clear call, values can overlap the other calls; inactive means below that.

Results for CCc1noc(C)c1C(=O)Nc1cc(Cl)ccc1N1CCOCC1 ?
Anthrax LF prot: 0; Bead autofluor: 5998; BoNT A protease: 1; BoNT F protease: 2

Results for COc1ccc(-n2ncc3c2CC(C)(C)CC3NC(=O)c2cn[nH]c2)cc1 (configuration not stated) ?
Anthrax LF prot: 0; Bead autofluor: 5986; 3CLpro inhibitor: 2; BoNT A protease: -2; BoNT F protease: -5; DUSP3 inh: 2

Results for CCn1c(NC(=O)c2ccc(F)cc2)c2ccccc2nc1=O ?
Anthrax LF prot: -10; Bead autofluor: 19832*; 3CLpro inhibitor: 5; BoNT A protease: -1; BoNT F protease: -4; DUSP3 inh: 4

How did Cc1n[nH]c(C)c1C(=O)CC1(O)C(=O)N(Cc2ccccc2)c2ccc(Br)cc21 (configuration not stated) do in these assays?
Anthrax LF prot: 1; Bead autofluor: 22972*; 3CLpro inhibitor: 5; BoNT A protease: 1; BoNT F protease: -1; DUSP3 inh: 29

What do the screens show for `COC(=O)c1ccccc1NC(=S)NC(=O)COc1ccccc1Cl`?
Anthrax LF prot: -6; Bead autofluor: 20710*; 3CLpro inhibitor: -3; BoNT A protease: inconclusive; BoNT F protease: -6; DUSP3 inh: 13

Results for CC(C)(C)C(=O)CN1CCN(C2c3ccccc3-c3ccccc32)CC1 ?
Anthrax LF prot: -8; Bead autofluor: 21967*; 3CLpro inhibitor: 5; BoNT A protease: -6; BoNT F protease: -8; DUSP3 inh: 4

How did CCOC(=O)CNC(=O)CSc1nc2sc(C)c(C)c2c(=O)n1C do in these assays?
Anthrax LF prot: -2; Bead autofluor: 23793*; 3CLpro inhibitor: 2; BoNT A protease: -2; BoNT F protease: -5; DUSP3 inh: 18

What do the screens show for `COc1cc(/C=N/NC(=O)c2cc3ccccc3[nH]2)ccc1O`?
Anthrax LF prot: 2; Bead autofluor: 4116; 3CLpro inhibitor: -9; BoNT A protease: -2; BoNT F protease: -8; DUSP3 inh: 57*

How did CCOc1ccc(CNC(=O)c2ccc3c(c2)N(CC)CCS3)cc1 do in these assays?
Anthrax LF prot: -8; Bead autofluor: 5252; 3CLpro inhibitor: 11; BoNT A protease: 0; BoNT F protease: -10; DUSP3 inh: 13

How did COc1ccc(NC(=O)C2(C)CCN2Cc2cccc(OC)c2F)cc1OC (configuration not stated) do in these assays?
Anthrax LF prot: -6; Bead autofluor: 3459; BoNT A protease: 1; BoNT F protease: 6

What do the screens show for `COc1cccc(C(=O)Nc2ncc3c(n2)CC(c2ccc(OC)cc2OC)CC3=O)c1` (configuration not stated)?
Anthrax LF prot: -2; Bead autofluor: 24133*; 3CLpro inhibitor: 2; BoNT A protease: inconclusive; BoNT F protease: -1; DUSP3 inh: 15

Results for O=C(CSC1=N/C(=C/c2ccco2)C(=O)N1c1ccc(OC(F)F)cc1)NC1CCS(=O)(=O)C1 (configuration not stated) ?
Anthrax LF prot: -3; Bead autofluor: 4472; 3CLpro inhibitor: -4; BoNT A protease: 0; BoNT F protease: -2; DUSP3 inh: 13

Results for NS(=O)(=O)c1cc(C(=O)N2CCc3ccccc32)c(Cl)cc1Cl ?
Anthrax LF prot: -4; Bead autofluor: 18762*; 3CLpro inhibitor: -1; BoNT A protease: 3; BoNT F protease: 1; DUSP3 inh: 19

Results for Cn1c(=O)c2c(ncn2CC(=O)OCC(=O)NC2CCCc3ccccc32)n(C)c1=O (configuration not stated) ?
Anthrax LF prot: -4; Bead autofluor: 22870*; 3CLpro inhibitor: -3; BoNT A protease: inconclusive; BoNT F protease: -3; DUSP3 inh: -2

What do the screens show for `O=C1OC(O)c2cccc3cccc1c23` (configuration not stated)?
Anthrax LF prot: 3; Bead autofluor: 3621; BoNT A protease: 0; BoNT F protease: -2

What do the screens show for `COc1cc(C(=O)NCCCN2CCCC2=O)cc(OC)c1OC`?
Anthrax LF prot: -4; Bead autofluor: 11282; 3CLpro inhibitor: 0; BoNT A protease: -1; BoNT F protease: 2; DUSP3 inh: 14

High-throughput results deposited in PubChem BioAssay by several laboratories.
